Measurements as given in PubChem BioAssay (Tox21).
Results filed as inconclusive are left out. A call without a number means that no potency is given here. Calls of active or inactive are those of the source. Unless noted, calls follow the shape of the dose curve; as a rule, active = well fitted curve in the direction sought with a large enough effect in the repeat runs; inconclusive = weak or mixed curves; inactive = no such curve, though single readings can be large; an effect the other way counts as inactive or inconclusive.

Assays:
[1] = qHTS assay for small molecules that induce genotoxicity in human embryonic kidney cells expressing luciferase-tagged ATAD5 (AID 651632); also: nearly all actives have a fitted effect of over 15% in size; also: potency is read from the fitted curve at half-maximal effect
Procedure, shortened: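 Test compounds were delivered by pin tool onto HEK293T reporter cells (2,000/well) expressing ATAD5 fused to luciferase. After 16 hr at 37C, 5% CO2, Amplite was added for 30 min at room temperature and luminescence was measured.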

[2] = qHTS assay for small molecule agonists of the p53 signaling pathway - cell viability (AID 651633; calls by dose curve; also: nearly all actives have a fitted effect of over 30% in size; also: potency is read from the fitted curve at half-maximal effect)
Procedure, shortened: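 Viability counter-read: CellTiter-Glo luminescence (30 min, room temperature) in the same p53RE-bla plates. These plates had been exposed to compounds for 16 h at 37 C.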

[3] = qHTS assay for small molecules that induce genotoxicity in human embryonic kidney cells expressing luciferase-tagged ATAD5 - cell viability (AID 651634; calls by dose curve; also: nearly all actives have a fitted effect of over 25% in size; also: potency is read from the fitted curve at half-maximal effect)
Procedure, shortened: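 Quantitative high-throughput format. HEK293T cells expressing ATAD5 fused to luciferase were plated at 2,000 cells/well and treated 15.5 hr with compound versus DMSO. Viability was determined by fluorescent live-cell protease substrate, 30 min at 37C.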

[4] = qHTS assay for small molecule disruptors of the mitochondrial membrane potential - cell viability (AID 720634; calls by dose curve; also: nearly all actives have a fitted effect of over 20% in size; also: potency is read from the fitted curve at half-maximal effect)
Procedure, shortened: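 Same-well counter-screen: following the MMP dye addition, CellTiter-Glo was added to 1 hr compound-treated HepG2 cells and luminescence read after 30 min at room temperature.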

[5] = qHTS assay for small molecule disruptors of the mitochondrial membrane potential (AID 720635); also: potency is read from the fitted curve at half-maximal effect
Procedure, shortened: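 Mitochondrial membrane potential tracked with Mito-MPS dye, red aggregates (ex 540/em 590 nm) against green monomers (ex 490/em 535 nm). Compound treatment 1 hr at 37C, dye 30 min in HepG2.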

[6] = qHTS assay to test for compound auto fluorescence at 590 nm (red) in HepG2 cells (AID 720674)
Procedure, shortened: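 We screened compounds on adherent HepG2 cells, incubating them for an hour at 37 C in 5% CO2 before reading emission at 590 nm under 540 nm excitation; values reflect equivalence to Rose Bengal sodium fluorescence.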

[7] = qHTS assay to test for compound auto fluorescence at 535 nm (green) in HepG2 cells (AID 720675)
[8] = qHTS assay to test for compound auto fluorescence at 460 nm (blue) in HEK293 cells (AID 720678)
Procedure, shortened: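 Cells were seeded and left to adhere for 4-5 hr at 37C. Compounds were then pin-transferred. After an overnight incubation at 37C under 5% CO2, intrinsic fluorescence at 405/460 nm was measured and referenced to triamterene.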

[9] = qHTS assay to test for compound auto fluorescence at 590 nm (red) in HEK293 cells (AID 720679)
Procedure, shortened: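 Each well held 2,000 HEK293 cells in medium containing 10% dialyzed FBS. Following 4-5 hr attachment at 37C, 23 nL test compound or DMSO was added; plates sat overnight, and red fluorescence (540/590nm) was recorded.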

Row | SMILES | Potency [1] | Potency [2] | Potency [3] | Potency [4] | Potency [5] | outcome [6] | outcome [7] | outcome [8] | outcome [9]
1 | N#CC(O)c1ccccc1 (configuration not stated) | inactive | inactive | inactive | inactive | inactive | inactive | inactive | inactive | inactive
2 | CC(C)CC(N(C)C)C1(c2ccc(Cl)cc2)CCC1 (configuration not stated) | inactive | inactive | inactive | inactive | – | inactive | inactive | inactive | inactive
3 | CCOP(=O)(N=C1SCCS1)OCC | inactive | inactive | inactive | inactive | – | inactive | – | inactive | inactive
4 | CC(Oc1ccc(Oc2ncc(C(F)(F)F)cc2Cl)cc1)C(=O)O (configuration not stated) | inactive | inactive | inactive | inactive | – | inactive | – | inactive | inactive
5 | Nc1cc2c3c(c1)C(c1ccccc1)=N[C@@H](NC(=O)c1cccnc1)C(=O)N3CC2 | inactive | inactive | inactive | inactive | – | inactive | inactive | inactive | inactive
6 | CCOP(=S)(OCC)Oc1ncn(-c2ccccc2)n1 | inactive | inactive | inactive | inactive | 6.86 µM (active) | inactive | inactive | inactive | inactive
7 | ClC(Cl)Br | inactive | inactive | inactive | inactive | inactive | inactive | inactive | inactive | inactive
8 | CCOc1nc(C(Cl)(Cl)Cl)ns1 | inactive | inactive | inactive | inactive | – | inactive | inactive | inactive | inactive
9 | O=C(Cc1ccccc1)OCc1ccccc1 | inactive | inactive | inactive | inactive | – | inactive | inactive | inactive | inactive
10 | CCSC(=O)N(CC)C1CCCCC1 | inactive | inactive | inactive | inactive | – | inactive | inactive | inactive | inactive
11 | COP(=S)(OC)Oc1c(Cl)cc(C)cc1Cl | inactive | inactive | inactive | inactive | 24.3 µM (active) | – | inactive | inactive | inactive
12 | O=C1OC(c2ccc(O)c(S(=O)(=O)O)c2)(c2ccc(O)c(S(=O)(=O)O)c2)c2c(Br)c(Br)c(Br)c(Br)c21 | inactive | inactive | inactive | inactive | – | inactive | inactive | inactive | inactive
13 | CC(CCc1ccccc1)NC(C)C(O)c1ccc(O)cc1 (configuration not stated) | inactive | inactive | inactive | inactive | – | inactive | inactive | inactive | inactive
14 | C(CCOCC1CO1)COCC1CO1 (configuration not stated) | – | inactive | inactive | inactive | inactive | inactive | – | inactive | inactive
15 | CCOP(=S)(OCC)SCSP(=S)(OCC)OCC | inactive | inactive | inactive | – | – | inactive | inactive | inactive | inactive
16 | CNC(=O)Oc1c(C(C)(C)C)cc(C)cc1C(C)(C)C | inactive | – | inactive | inactive | – | inactive | inactive | inactive | inactive
17 | CC1CN1P(=O)(N1CC1C)N1CC1C (configuration not stated) | inactive | – | inactive | inactive | – | inactive | inactive | inactive | inactive
18 | CCc1cc2c(s1)-n1c(C)nnc1CN=C2c1ccccc1Cl | 26.6 µM (active) | inactive | inactive | inactive | – | – | – | inactive | inactive
19 | O=C(Nc1ccccc1)N(Cc1ccc(Cl)cc1)C1CCCC1 | inactive | – | – | 61.1 µM (active) | 15.4 µM (active) | inactive | inactive | inactive | inactive
20 | COc1cc(C[C@@H](C)N)c(OC)cc1C | inactive | – | inactive | inactive | inactive | inactive | – | inactive | inactive
21 | C#CCN1C(=O)COc2cc(F)c(N3C(=O)C4=C(CCCC4)C3=O)cc21 | inactive | – | inactive | – | – | inactive | inactive | inactive | inactive
22 | COc1cc(OC)nc(NC(=O)NS(=O)(=O)c2ncccc2C(=O)N(C)C)n1 | inactive | – | inactive | inactive | inactive | inactive | inactive | inactive | inactive
23 | CN1C(=S)CN=C(c2ccccc2)c2cc(Cl)ccc21 | – | inactive | inactive | inactive | – | inactive | inactive | inactive | inactive
24 | Nc1c(Br)cc([N+](=O)[O-])cc1[N+](=O)[O-] | inactive | – | 49.1 µM (active) | 61.8 µM (active) | 8.73 µM (active) | inactive | inactive | inactive | inactive

Row | SMILES | Potency [1] | Potency [2] | Potency [3] | Potency [4] | Potency [5] | outcome [6] | outcome [7] | outcome [8] | outcome [9]
25 | CNC(=O)Oc1cccc(C(C)C)c1 | – | – | inactive | inactive | – | inactive | inactive | inactive | inactive
26 | CC(C)(C)OC(=O)c1ncn2c1[C@@H]1CCCN1C(=O)c1c(Br)cccc1-2 | inactive | – | inactive | inactive | – | – | inactive | inactive | inactive
27 | Cc1ccccc1CO[C@@H]1C[C@@]2(C(C)C)CC[C@]1(C)O2 | inactive | – | inactive | – | – | – | inactive | inactive | inactive
28 | Nc1n[nH]c(N)n1 | inactive | – | inactive | inactive | – | – | – | inactive | inactive
29 | C[C@]12CC[C@H]3[C@@H](CC=C4C[C@@H](O)CC[C@@]43C)[C@@H]1CC[C@@H]2O | – | inactive | inactive | – | – | inactive | inactive | inactive | inactive
30 | O=[N+]([O-])c1cccc2c([N+](=O)[O-])cccc12 | inactive | – | inactive | inactive | – | inactive | inactive | inactive | inactive
31 | COC(=O)c1ccccc1S(=O)(=O)NC(=O)Nc1nc(C)cc(C)n1 | inactive | inactive | – | inactive | – | inactive | inactive | inactive | inactive
32 | CCCSP(=O)(OCC)Oc1ccc(Br)cc1Cl (configuration not stated) | inactive | – | – | 16.7 µM (active) | 1.05 µM (active) | – | inactive | inactive | inactive
33 | CCC(C)(C)c1cc(-n2nc3ccccc3n2)c(O)c(C(C)(C)CC)c1 | – | inactive | inactive | inactive | inactive | inactive | inactive | inactive | inactive
34 | CCN(CC)CCOC(=O)C(C)(c1ccccc1)c1ccccc1 | inactive | inactive | inactive | inactive | – | – | – | inactive | inactive
35 | CNC(=O)N(C)c1nc2ccccc2s1 | – | – | inactive | inactive | inactive | inactive | – | inactive | inactive
36 | N#CC(CCc1ccc(Cl)cc1)(Cn1cncn1)c1ccccc1 (configuration not stated) | inactive | 6.86 µM (active) | – | inactive | 48.6 µM (active) | inactive | inactive | inactive | inactive
37 | COC(=O)c1ccccc1S(=O)(=O)NC(=O)N(C)c1nc(C)nc(OC)n1 | inactive | inactive | inactive | inactive | – | – | inactive | inactive | inactive
38 | CC1(C(=O)Nc2ccc(O)c(Cl)c2Cl)CCCCC1 | inactive | inactive | inactive | – | 7.7 µM (active) | inactive | – | inactive | inactive
39 | O=C(Nc1ccccc1)c1ccccc1I | inactive | – | inactive | inactive | – | – | inactive | inactive | inactive
40 | CCCCOC(=O)c1ccccc1N | inactive | – | inactive | inactive | – | inactive | inactive | inactive | inactive
41 | C1CCC(C2CCCCC2)CC1 | inactive | – | inactive | inactive | – | inactive | inactive | inactive | inactive
42 | CCCCOP(=O)(O)OCCCC | inactive | – | inactive | inactive | inactive | inactive | inactive | inactive | inactive
43 | CCC#N | inactive | inactive | inactive | – | – | inactive | inactive | inactive | inactive
44 | Cc1ncc2n1-c1ccc(Cl)cc1C(c1ccccc1F)=NC2 | 26.6 µM (active) | – | inactive | inactive | – | inactive | inactive | inactive | inactive
45 | O=C(O)C(Br)CBr (configuration not stated) | – | inactive | inactive | inactive | inactive | inactive | inactive | inactive | inactive
46 | O=C1OC(=O)C2C1C1(Cl)C(Cl)=C(Cl)C2(Cl)C1(Cl)Cl (configuration not stated) | inactive | – | inactive | inactive | – | – | inactive | inactive | inactive
47 | CCOP(=O)(OCC)OP(=O)(OCC)OCC | inactive | – | inactive | inactive | inactive | inactive | inactive | inactive | inactive
48 | CCCSP(=S)(OCC)Oc1ccc(Cl)cc1Cl (configuration not stated) | inactive | – | inactive | – | – | inactive | inactive | inactive | inactive
